This is an account of results in PubChem BioAssay (EPA / NIEHS).

Activity calls are given as the source filed them. The calls were made as follows: active = hit-call score of the fitted dose curve at least 0.9, where 1 is the maximum; inactive = score below 0.9.

A short description of test [1]: APR_HepG2_CellCycleArrest_24hr: Apredica 24-hour HepG2 Assay for Cell Cycle Arrest (AID 2282905).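 Also: cell cycle arrest scored as ratio of 2N to 4N nuclear DNA content.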 As to conditions: imaging, actives raise or lower the signal. The method in brief: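 Cell cycle arrest is scored from nuclear DNA content measured by high-content imaging of Hoechst 33342-stained HepG2 cells following 24-hour treatment at ten concentrations up to 200 uM, with DMSO as baseline.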

Test [2] is described as follows: APR_HepG2_NuclearSize_24hr: Apredica 24-hour HepG2 Assay for Nuclear Size (AID 2282907). The settings on record: high-content imaging, actives raise or lower the signal. The method in brief: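 Compounds in DMSO (final 0.5%) were added to human HepG2 hepatoma cells at ten concentrations up to 200 uM for 24 hr. Fixed nuclei were stained with Hoechst 33342, and nuclear diameter was quantified from automated images.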

A short description of test [3]: APR_HepG2_CellLoss_24hr: Apredica 24-hour HepG2 Assay for Cell Loss (AID 2282908).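 As to AC50: fit in both directions so a hit may be cell loss or gain.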 As to conditions: high-content imaging. The method in brief: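 Cell number is quantified by fluorescence imaging of Hoechst 33342-stained nuclei following dosing at 0.39–200 uM in 0.5% DMSO. Curves are fitted in both directions from the DMSO baseline.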
Test [4] is described as follows: APR_HepG2_MitoticArrest_24hr: Apredica 24-hour HepG2 Assay for Mitotic Arrest (AID 2282910). As to conditions: high-content imaging, actives raise or lower the signal. An outline of the steps:
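HepG2 human liver cells were exposed to compounds at 0.39–200 uM (10 concentrations, duplicate) in 0.5% v/v DMSO for 24 hr, then fixed and immunostained for phospho-histone H3 with Hoechst 33342. Mitotic arrest came from HCS fluorescent imaging, fitted bidirectionally against DMSO.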

Test [5] in a line: APR_HepG2_MitoMembPot_24hr: Apredica 24-hour HepG2 Assay for Mitochondrial Membrane Potential (AID 2282911). The settings on record: imaging, actives raise or lower the signal. An outline of the steps:
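HepG2 human liver cells were exposed 24 hr to compounds at 0.39–200 uM (final DMSO 0.5% v/v) in duplicate. MitoTracker Red CMXRos (250 nM, 30 min) was loaded before formaldehyde fixation; fluorescence was imaged by ArrayScan HCS and fitted bidirectionally versus DMSO.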

Test [6] can be described thus: APR_HepG2_MitoMass_24hr: Apredica 24-hour HepG2 Assay for Mitochondrial Mass (AID 2282912). As to conditions: high-content imaging, actives raise or lower the signal. An outline of the steps: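 The liver line HepG2 was dosed in duplicate across a 0.39–200 uM series, with final DMSO held at 0.5% v/v, and harvested at 24 hr. High-content imaging measured mitochondrial dye staining.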

A short description of test [7]: APR_HepG2_p53Act_24hr: Apredica 24-hour HepG2 Assay for p53 Activation (AID 2282913).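 Also: p53 protein immunofluorescence averaged per cell in HepG2 with Hoechst nuclei.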 The settings on record: high-content imaging, actives raise or lower the signal. The method in brief: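 HepG2 cells exposed 24 hr to compounds at 0.39–200 uM (10 concentrations, duplicate), final DMSO 0.5% v/v. After formaldehyde fixation and Triton permeabilization, p53 was immunolabeled (sheep anti-p53, Cy5 secondary) with Hoechst 33342 nuclear counterstain, then imaged by high-content fluorescence microscopy.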

Test [8] can be described thus: APR_HepG2_CellCycleArrest_72hr: Apredica 72-hour HepG2 Assay for Cell Cycle Arrest (AID 2282914). As to conditions: high-content imaging, actives raise or lower the signal. An outline of the steps:
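HepG2 cells were exposed to compounds at 0.39–200 uM (0.5% v/v DMSO final, duplicates) for 72 hr, fixed in 3.7% formaldehyde, permeabilized and stained with Hoechst 33342. Nuclear DNA content was quantified by high-content imaging; gain or loss of signal was fitted bidirectionally against DMSO.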

A short description of test [9]: APR_HepG2_CellLoss_72hr: Apredica 72-hour HepG2 Assay for Cell Loss (AID 2282915). The settings on record: high-content imaging. The method in brief:
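HepG2 cells were exposed for 72 hr to compounds at 0.39–200 uM (ten concentrations, duplicate) in 0.5% v/v final DMSO. Nuclei were stained with Hoechst 33342 after 3.7% formaldehyde fixation, imaged at 20x, and counted; fits bidirectional versus DMSO.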

A short description of test [10]: APR_HepG2_P-H2AX_72hr: Apredica 72-hour HepG2 Assay for H2AX Phosphorylation (AID 2282916).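 Also: phospho-histone H2A.x immunostain intensity per cell marking DNA damage.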 As to conditions: imaging, actives raise or lower the signal. The method in brief:
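Following 72 hr treatment with 0.39–200 uM compound, HepG2 cells were formaldehyde-fixed, permeabilized and stained for phospho-H2A.x; signal was measured by high-content imaging and fitted bidirectionally against DMSO controls.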

Test [11] can be described thus: APR_HepG2_MitoMembPot_72hr: Apredica 72-hour HepG2 Assay for Mitochondrial Membrane Potential (AID 2282917). As to conditions: imaging, actives raise or lower the signal. The method in brief:
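HepG2 cells exposed 72 h to compounds at 0.39–200 uM (0.5% v/v DMSO, duplicates); MitoTracker Red CMXRos 250 nM loaded 30 min before 3.7% formaldehyde fixation, imaged by HCS fluorescence. Bidirectional fit versus DMSO.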

A short description of test [12]: APR_HepG2_MitoticArrest_72hr: Apredica 72-hour HepG2 Assay for Mitotic Arrest (AID 2282918). As to conditions: high-content imaging, actives raise or lower the signal. An outline of the steps: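 HepG2 cells were exposed for 72 hr to compound at 0.39–200 uM (10 concentrations, duplicate) in 0.5% v/v DMSO, fixed in 3.7% formaldehyde, immunostained for phospho-histone H3 with Hoechst 33342 and imaged by high-content fluorescence; bidirectional fits versus DMSO.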

Test [13] in a line: APR_HepG2_MicrotubuleCSK_72hr: Apredica 72-hour HepG2 Assay for Microtubule CSK Stabilty (AID 2282919). The settings on record: HepG2 microtubule cytoskeleton, high-content imaging, actives raise or lower the signal. An outline of the steps: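 HepG2 human liver cells were dosed for 72 h at ten concentrations from 0.39 to 200 uM in duplicate (0.5% v/v DMSO final). Fixed, permeabilized cells were immunostained for alpha-tubulin (Cy5) with a Hoechst counterstain and imaged at 20x.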

The nature of test [14]: APR_HepG2_P-H2AX_24hr: Apredica 24-hour HepG2 Assay for H2AX Phosphorylation (AID 2282920). The settings on record: high-content imaging, actives raise or lower the signal. The method in brief:
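HepG2 human liver cells were exposed for 24 hr to compounds at 0.39–200 uM in duplicate, with 0.5% v/v DMSO final. Fixed cells were immunostained for phospho-histone H2A.x plus Hoechst 33342, imaged by HCS fluorescence, and fitted bidirectionally against DMSO.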

The nature of test [15]: APR_HepG2_StressKinase_24hr: Apredica 24-hour HepG2 Assay for Stress Kinase (AID 2282922). The settings on record: HepG2 stress kinase (phospho-c-Jun) imaging, actives raise or lower the signal. The method in brief: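 HepG2 cells exposed 24 hr to compound at 0.39–200 uM (10 concentrations, duplicate), 0.5% v/v DMSO final. Fixed in 3.7% formaldehyde, permeabilized with Triton X-100, immunolabeled for phospho-c-Jun with Hoechst 33342; HCS fluorescence imaging, bidirectional fit versus DMSO.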

The nature of test [16]: APR_HepG2_p53Act_72hr: Apredica 72-hour HepG2 Assay for p53 Activation (AID 2282923).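 Also: average cellular p53 protein immunofluorescence intensity in HepG2 cells.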 The settings on record: high-content imaging, actives raise or lower the signal. The method in brief:
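HepG2 monolayers receive test compounds in duplicate at ten concentrations (0.39 through 200 uM) for 72 hr. They are then formaldehyde-fixed, antibody-labelled for p53, Hoechst-stained and imaged, with activity fitted bidirectionally versus DMSO.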

Test [17] in a line: APR_HepG2_MitoMass_72hr: Apredica 72-hour HepG2 Assay for Mitochondrial Mass (AID 2282924).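 Also: MitoTracker Red CMXRos stain intensity per cell imaged as mitochondrial mass.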 The settings on record: high-content imaging, actives raise or lower the signal. The method in brief: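 HepG2 cells were exposed for 72 hr to compounds at 0.39–200 uM (ten concentrations, duplicate, 0.5% v/v DMSO final). Live cells were stained with 250 nM MitoTracker Red CMXRos for 30 min, then fixed in 3.7% formaldehyde and imaged by HCS fluorescence.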

Test [18] is described as follows: APR_HepG2_StressKinase_72hr: Apredica 72-hour HepG2 Assay for Stress Kinase (AID 2282921). The settings on record: HepG2 stress kinase (phospho-c-Jun) imaging, actives raise or lower the signal. The method in brief: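 Fluorescence intensity of Cy3-tagged anti-phospho-c-Jun antibody, quantified per cell from Hoechst-defined nuclei across six images per well, served as the read-out following 72 h exposure (0.39–200 uM, 0.5% v/v DMSO).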

Test [19] can be described thus: APR_HepG2_StressKinase_1hr: Apredica 1-hour HepG2 Assay for Stress Kinase (AID 2282906). The settings on record: HepG2 stress kinase (phospho-c-Jun) imaging, actives raise or lower the signal. The method in brief: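 HepG2 cells dosed 0.39-200 uM (0.5% DMSO) for 1 h, then formaldehyde-fixed. Stress kinase read by phospho-c-Jun immunofluorescence using high-content imaging; bidirectional fit vs DMSO.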

Consider `N[C@@H](Cc1cc(I)c(Oc2ccc(O)c(I)c2)c(I)c1)C(=O)O`, for which the result in test [1], in [2], in test [3], in test [4], in test [5] and in test [6] was inactive. The compound was called inactive in test [7], in test [8], in test [9], in test [10], in test [11] and in [12]. The compound was called inactive in [13], in [14], in test [15], in test [16] and in test [17].

Take `CC(=O)[C@H]1CC[C@H]2[C@@H]3CCC4=CC(=O)CC[C@]4(C)[C@H]3CC[C@]12C`: the concentration at half-maximal activity (AC50) is 169 µM (active) in test [1]; 101 µM (active) in test [3]; 100 µM (active) in test [4]; 106 µM (active) in [6]; 94.1 µM (active) in test [7]; 165 µM (active) in test [8]. Also, the concentration at half-maximal activity (AC50) was 95.6 µM (active) in test [9]; 94.1 µM (active) in test [10]; 81.6 µM (active) in test [12]; 116 µM (active) in test [14]; 97.2 µM (active) in [16]. Moreover, the call in test [2], in test [5], in test [11], in test [13], in test [18] and in test [15] was inactive. Also, the compound was called inactive in test [17].

With `COCCO`, the compound was called inactive in [1], in test [19], in test [2], in test [3], in test [4] and in test [5]. Also, the result in [6], in [7], in [8], in test [10], in test [12] and in test [13] was inactive. Further, the compound was called inactive in [14], in test [15], in test [16] and in test [17].

As for `C=CCOC(Cn1ccnc1)c1ccc(Cl)cc1Cl` (configuration not stated), the compound was called inactive in test [1], in test [19], in test [2], in [4], in [5] and in test [6]. Moreover, the call in [7], in test [8], in [10], in test [14], in test [18] and in [15] was inactive. Also, the call in test [16] and in test [17] was inactive. The AC50 in test [3] was 55.8 µM (active); in test [12], 78.5 µM (active); in test [13], 43.1 µM (active).

In the case of `O=C(c1ccc(O)cc1O)c1ccc(O)cc1O`, the compound was classed as inactive in test [1], in test [2], in test [3], in [4], in test [6] and in test [7]. Moreover, the compound was classed as inactive in test [8], in test [10], in [11], in [12], in test [13] and in test [14]. Also, the outcome in test [15] and in test [16] was inactive. Besides, the results for the AC50 in test [5] and in test [17] were 2.29 µM (active) and 4.43 µM (active), respectively.

Regarding `C#C[C@]1(O)CC[C@H]2[C@@H]3CCC4=CC(=O)CC[C@@H]4[C@H]3CC[C@@]21CC`, the result in test [1], in test [2], in test [3], in test [4], in test [5] and in [6] was inactive. Also, the compound was classed as inactive in [7], in test [8], in test [10], in test [11], in test [12] and in test [13]. The compound was called inactive in test [14], in test [18], in test [15], in test [16] and in test [17].

Regarding `CCOC(=O)C(C)Oc1ccc(Oc2cnc3cc(Cl)ccc3n2)cc1` (configuration not stated), the compound was classed as inactive in test [1], in test [19], in test [2], in test [4], in [5] and in test [6]. The call in test [8], in test [10], in [12], in test [14], in [18] and in test [15] was inactive. The call in [17] was inactive. For the same compound, the AC50 in test [3] was 58.5 µM (active); in test [11] it was 13.6 µM (active); in test [13] it was 95.1 µM (active).
